A selection: hits, their analogues and other compounds. The true share with any hit is near 1.8%.
PME-1 primary = blocks human protein phosphatase methylesterase 1; Q9Y570; recombinant PME-1, FP-Rh probe fluorescence polarization; inhibition, % at 5.9 µM; 320,000 compounds, 0.53% hits;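 active = inhibition above the campaign mean of all compounds plus 3 SD, cut at about 26% in these data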;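 note: competitive labeling of PME-1 active site by serine hydrolase directed probe; 0% = PME-1 with DMSO and 100% = wells lacking PME-1 enzyme; inhibitors block probe labeling so polarization falls and inhibition rises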
PAD4 inh = blocks human protein arginine deiminase 4. recombinant PAD4, RCA probe fluorescence polarization. inhibition, % at 6.36 µM. Q9UM07. 330,000 compounds, 0.41% hits;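 active = percent inhibition above a cutoff equal to the mean of all tested compounds plus 3 SD, cut at about 15% in these data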;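 note: 0% = PAD4 with RCA probe and DMSO and 100% = probe without PAD4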
Target sequence (Q9UM07 whole entry, looked up): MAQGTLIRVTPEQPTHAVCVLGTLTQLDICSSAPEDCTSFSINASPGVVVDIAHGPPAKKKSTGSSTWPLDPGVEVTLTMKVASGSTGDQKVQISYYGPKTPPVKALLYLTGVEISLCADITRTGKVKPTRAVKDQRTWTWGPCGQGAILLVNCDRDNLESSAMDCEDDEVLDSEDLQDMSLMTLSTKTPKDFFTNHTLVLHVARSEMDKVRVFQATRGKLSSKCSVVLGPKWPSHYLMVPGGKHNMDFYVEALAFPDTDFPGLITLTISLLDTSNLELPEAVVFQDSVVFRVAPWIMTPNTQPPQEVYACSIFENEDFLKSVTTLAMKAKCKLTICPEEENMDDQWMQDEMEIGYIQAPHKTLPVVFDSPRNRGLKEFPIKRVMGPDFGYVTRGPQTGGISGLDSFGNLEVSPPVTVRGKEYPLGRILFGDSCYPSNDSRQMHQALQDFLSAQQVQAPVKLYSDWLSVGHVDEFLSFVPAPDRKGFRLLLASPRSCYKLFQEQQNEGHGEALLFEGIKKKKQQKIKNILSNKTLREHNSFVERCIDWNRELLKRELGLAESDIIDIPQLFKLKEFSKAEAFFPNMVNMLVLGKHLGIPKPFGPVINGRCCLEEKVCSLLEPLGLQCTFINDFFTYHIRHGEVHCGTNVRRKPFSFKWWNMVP
Fam108B counter = counter-screen for RBBP9 inhibitors: inhibitors of mouse Fam108B. recombinant Fam108B, FP-Rh probe fluorescence polarization. inhibition, % at 9.51 µM. 300,000 compounds, 0.33% hits. AID 1947;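 active = inhibition above the screen mean inhibition plus 3 SD, computed separately per campaign, cut at about 18% in these data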;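 note: inhibitors lower polarization as less probe binds the enzyme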
LYPLA2 inh = counter-screen for PME1 inhibitors: inhibitors of human LYPLA2 | O95372 | AID 2177 | 320,000 compounds, 0.38% hits | inhibition, % at 5.9 µM | recombinant LYPLA2, FP-Rh probe fluorescence polarization;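 active = inhibition above the screen-wide mean plus 3 SD, limit set per campaign, cut at about 26% in these data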;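 note: 0% = LYPLA2 with DMSO and 100% = wells lacking LYPLA2 enzyme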
LYPLA1 counter = blocks human lysophospholipase 1, a PME1 counter-screen | inhibition, % at 5.9 µM | AID 2174 | O75608 | 320,000 compounds, 0.16% hits | recombinant LYPLA1, FP-Rh probe fluorescence polarization;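 active = inhibition above the mean of all tested compounds plus 3 SD, set per campaign, cut at about 14% in these data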;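 note: inhibitors block serine hydrolase probe labeling of LYPLA1 so polarization falls; 0% = enzyme with DMSO and 100% = wells lacking LYPLA1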
GSTO1 counter = blocks human GSTO1 in RBBP9 counter-screen | P78417 | recombinant GSTO1, activity-based probe fluorescence polarization | inhibition, % at 5.96 µM | 300,000 compounds, 1.1% hits;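 active = inhibition above the campaign mean inhibition plus 3 SD, cut at about 35% in these data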;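 note: 0% = GSTO1-1 with DMSO and 100% = wells lacking GSTO1-1 enzyme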
Fam108b inh conf = Fam108b (mouse) hydrolase inhibition, confirmation assay. shares compounds with Fam108B counter. recombinant Fam108b, FP-Rh probe fluorescence polarization. inhibition, % at 9.51 µM. 930 compounds, 44% hits. AID 1978;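 active = inhibition above a limit from the primary screen, the mean over all compounds plus 3 SD, cut at about 19% in these data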;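 note: 0% = median of active Fam108b wells and 100% = catalytically dead S170A mutant; inhibitors free the probe so polarization falls as inhibition rises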
Fam108b ABPP HTS = inhibits mouse Fam108b in gel-based ABPP; shares compounds with Fam108B counter; recombinant Fam108b, fluorophosphonate probe; inhibition, % at 20 µM; 260 compounds, 44% hits; AID 588649; in the data active = inhibition above about 40%
GSTO1 confirm = GSTO1 (human) inhibition, confirmation; shares compounds with GSTO1 counter; recombinant GSTO1, probe fluorescence polarization; inhibition, % at 5.96 µM; 2,400 compounds, 54% hits;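 active = inhibition above the primary screen's cutoff, its mean inhibition plus 3 SD, cut at about 35% in these data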;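 note: loss of polarization as inhibitors block binding of rhodamine sulfonate ester activity probe; 0% = GSTO1 with DMSO and 100% = wells lacking GSTO1 enzyme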
LYPLA1 conf = LYPLA1 (human) inhibition, confirmation counter-screen | 480 compounds, 69% hits | inhibition, % at 5.9 µM | recombinant LYPLA1, FP-Rh probe fluorescence polarization | shares compounds with LYPLA1 counter;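 active = mean inhibition across replicates above the hit cutoff set in the primary screen, cut at about 15% in these data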;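 note: loss of FP-Rh probe labeling of LYPLA1 seen as lower polarization; 0% = LYPLA1 with DMSO and 100% = wells lacking LYPLA1 enzyme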
* = called active by the depositor; · = not tested or not shown.

SMILES	PME-1 primary	PAD4 inh	Fam108B counter	LYPLA2 inh	LYPLA1 counter	GSTO1 counter	Fam108b inh conf	GSTO1 confirm	others
Cc1oc2c(c1C(=O)c1ccccc1)C(=O)C(=O)c1ccccc1-2	28.6*	74.0*	55.0*	14.0	9.6	85.0*	35.2*	91.1*	Fam108b ABPP HTS=25.0
O=C1/C(=C/C=C/c2ccco2)SC(=S)N1c1ccc(O)cc1	-10.4	-13.8	19.4*	-13.7	-16.4	45.9*	-1.4	23.9
CCOc1ccc(NC(=O)COC(=O)CC2CC3CCC2C3)cc1 (stereo unspecified)	·	-2.2	·	·	·	·	·	·
COc1ccc(Nc2nnc(SC(C(=O)Nc3ccc(OC)c(Cl)c3)c3ccccc3)s2)cc1 (stereo unspecified)	51.5*	-4.6	37.8*	1.7	-3.5	-18.8	24.8*	·
CC(Oc1ccc2c(-c3ccccc3)cc(=O)oc2c1)C(=O)NCC(O)c1ccccc1 (stereo unspecified)	8.7	-0.2	-2.4	4.2	-0.3	-0.3	·	·
C/C(=N\NC(=O)c1cccc(Cl)c1)C1C(=O)c2ccccc2C1=O	4.0	1.0	30.9*	7.0	24.3*	2.6	34.4*	·	LYPLA1 conf=28.4*
CCCCCCC(NC(=O)c1ccc(C)cc1)C(=O)O (stereo unspecified)	·	6.2	·	·	·	·	·	·
COc1cc(OC)c(NC(=O)C2CCCO2)cc1Cl (stereo unspecified)	6.7	-2.7	18.2*	-4.0	-0.7	1.5	-3.3	·
NC(=O)c1ccc(N=C2C(=O)Nc3ccc([N+](=O)[O-])cc32)cc1	3.2	-2.1	24.4*	8.8	0.6	71.5*	4.4	30.0
COc1cccc(/C=N/NC(=O)c2[nH]c(C)c(C(=O)N/N=C/c3cccc(OC)c3O)c2C)c1O	35.3*	-9.8	39.1*	-18.1	-16.9	-29.6	60.4*	·
NNC(=O)C1SCCN1S(=O)(=O)c1ccc(Cl)cc1 (stereo unspecified)	1.8	2.9	0.9	3.1	-0.5	-0.3	·	·
Cc1ccc(-c2noc(CNC(=O)c3ccc4c(c3)OCO4)n2)cc1	-2.7	2.5	-2.1	-6.4	-3.0	10.7	·	·
CCOC(=O)NC(=O)/C(C#N)=N\Nc1cccc(Cl)c1	-0.6	3.6	2.1	-1.1	3.2	-2.0	·	·
CCCCCCCCCCCCCCCC[n+]1ccc(/C=N/O)cc1	56.4*	5.6	40.8*	24.0	14.9*	3.0	44.5*	·	LYPLA1 conf=19.6*
O=C(Nc1ccc(/C=C/c2nc3ccccc3o2)cc1)c1ccc(F)cc1	-2.1	1.3	-7.7	-9.0	-4.6	1.6	·	·
CC(CN1CCOCC1)OC(=O)c1ccccc1Cl (stereo unspecified)	-2.2	-2.9	-1.5	8.7	3.6	4.1	·	·
COc1ccc(C(CCN(Cc2ccc(OC)c(OC)c2)C(C)=O)c2ccccc2)cc1 (stereo unspecified)	-1.7	-1.6	3.9	8.1	-1.4	0.3	·	·
Cc1cccc(N2CCN(C(=O)c3c(-c4ccccc4Cl)noc3C)CC2)c1C	1.4	2.7	2.3	2.9	0.4	-5.0	·	·
Cc1ccc(/C=C2\SC(=S)N(/N=C/c3cc([N+](=O)[O-])ccc3O)C2=O)o1	5.2	-1.4	25.2*	1.6	-4.3	49.7*	25.5*	43.3*
C[C@]12c3[nH]c4ccc(Cl)cc4c3CCN1C(=O)[C@@H](CC(=O)NCCN1CCOCC1)C[C@@H]2C(=O)N1CCCCC1	·	2.2	·	·	·	·	·	·
CN(C)S(=O)(=O)c1cccc(NC(=S)N/N=C/c2cc(Br)ccc2O)c1	37.6*	0.2	28.9*	-14.8	-16.0	-54.6	2.8	·
Cn1c(C(C#N)C2=C(Cl)C(=O)N(c3ccccc3)C2=O)nc2ccccc21 (stereo unspecified)	14.1	6.6	25.0*	14.0	3.0	2.9	17.1	·
CC(=O)C1=C(O)C(=O)N(c2ccc(S(N)(=O)=O)cc2)C1c1cccc([N+](=O)[O-])c1 (stereo unspecified)	3.7	0.2	1.4	0.9	-0.1	7.2	·	·
CC(C)CN(Cc1cc(=O)oc2cc(-c3ccccc3)c(O)cc12)CC(C)C	-2.4	2.0	41.9*	-32.6	-25.2	-32.0	19.4*	·
O=C(CCSc1ccc(Cl)cc1)c1ccco1	-0.4	1.6	-4.0	1.2	0.5	-3.9	·	·
SMILES	PME-1 primary	PAD4 inh	Fam108B counter	LYPLA2 inh	LYPLA1 counter	GSTO1 counter	Fam108b inh conf	GSTO1 confirm	others
C=CCn1c(=O)c2ccccc2n2c(SCC(=O)NCCc3ccccc3)nnc12	3.5	2.0	5.2	2.3	-2.7	-6.0	·	·
O=c1/c(=C\c2cc([N+](=O)[O-])cc([N+](=O)[O-])c2O)sc2nc3ccccc3n12	3.7	-19.2	52.0*	6.2	15.8*	-20.4	39.4*	·	LYPLA1 conf=-1.9
O=C(O)CCCNc1cc(N2CCN(C(=O)c3ccco3)CC2)c2noc3c2c1C(=O)c1ccccc1-3	6.2	-6.8	35.3*	14.3	18.1*	53.4*	40.8*	30.1	Fam108b ABPP HTS=75.0*;LYPLA1 conf=18.5*
COc1ccccc1Oc1c(C)oc2c(CN3CCN(CCO)CC3)c(O)ccc2c1=O	40.9*	90.3*	46.9*	45.6*	54.9*	67.4*	-7.2	8.3
O=C1C=C(c2cccc3c2sc2ccccc23)C[C@@H](c2ccc(F)cc2)C1	-6.8	2.4	·	0.1	-0.3	·	·	·
COc1ccc(C(CNC(=O)c2cccc(S(=O)(=O)N(C)c3ccccc3)c2)N2CCCC2)cc1 (stereo unspecified)	-0.9	-3.5	·	1.7	-0.2	·	·	·
Nc1ccc2c(c1)C(=O)c1ccccc1-2	-1.7	-1.3	0.7	1.5	0.2	6.0	·	·
CCN(c1ccccc1)S(=O)(=O)c1ccc(Cl)c(NC(=O)COC(=O)c2cc(O)c3ccccc3c2O)c1	39.8*	25.9*	19.6*	7.5	0.1	51.2*	47.8*	27.5
O=C1CC2CCCN2C=C1I (stereo unspecified)	·	-8.5	·	·	·	·	·	·
OCCNc1c2ccccc2nc2c(F)c(F)c(F)c(F)c12	9.1	4.2	5.1	1.9	1.3	-54.1	·	·
Cc1ccc(S(=O)(=O)N2CCC(C(=O)OCC(=O)N3CCCC(C)C3)CC2)cc1C (stereo unspecified)	6.3	3.1	-2.7	0.5	0.8	-2.3	·	·
Cc1c2ccccc2nc2c(F)c(NCCO)c(F)c(F)c12	4.1	10.6	18.8*	7.6	3.0	62.3*	4.4	13.0
CCOC(=O)c1ccc(NC2=CC(=O)C(=O)c3ccccc32)cc1	9.9	-10.8	19.0*	9.8	-1.1	77.0*	30.4*	86.7*	Fam108b ABPP HTS=25.0
CCOc1ccccc1C(=O)NC(C(=O)N(C)Cc1ccc2c(c1)OCO2)C(C)C (stereo unspecified)	-0.3	2.9	·	1.7	1.4	·	·	·
O=C(O)C1Nc2c(O)cccc2C2C=CCC12 (stereo unspecified)	14.4	-3.0	65.7*	-5.7	-17.1	60.6*	56.6*	51.9*
